We go through 40 compounds from PubChem BioAssay.

SMILES strings stand for the structures. A number with no mark means an inactive call. The rule behind the calls is not given here.

The target in this assay is Pantothenate synthetase (Mycobacterium tuberculosis (strain ATCC 25618 / H37Rv)) (UniProt P9WIL5). The assay can be described thus: Recombinant Mtb pantothenate synthetase (PanC) inhibitors, coupled enzyme, confirmatory (AID 375).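 Note: 0% = full reaction with vehicle and 100% = no enzyme background.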 Particulars: coupled enzyme assay; at 10 µM, stronger effect = higher value.
Chain of Pantothenate synthetase (Mycobacterium tuberculosis (strain ATCC 25618 / H37Rv)) (P9WIL5 whole entry, looked up): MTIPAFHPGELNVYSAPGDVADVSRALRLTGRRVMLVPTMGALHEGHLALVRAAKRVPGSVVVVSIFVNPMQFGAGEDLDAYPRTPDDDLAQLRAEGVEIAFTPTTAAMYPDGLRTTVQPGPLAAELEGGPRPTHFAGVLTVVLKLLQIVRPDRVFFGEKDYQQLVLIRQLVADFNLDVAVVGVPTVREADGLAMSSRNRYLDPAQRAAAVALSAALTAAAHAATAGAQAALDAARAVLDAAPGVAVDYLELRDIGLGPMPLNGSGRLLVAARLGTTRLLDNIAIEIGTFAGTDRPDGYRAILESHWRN
On to `COc1ccccc1N(CC(=O)Nc1cccnc1)S(C)(=O)=O`, for which the inhibition was 5%. The result for `CCCCC[C@H](O)/C=C/[C@@H]1[C@@H](CCCCCCC(=O)O)[C@@H](O)C[C@H]1O` reads 0%; that for `O=C(NCCN1CCOCC1)C1CCC(=O)N1Cc1ccccc1Cl` (stereo not given), 0%; that for `COc1ccc(CCN2C(=O)CC(N3CCN(S(=O)(=O)c4ccccc4)CC3)C2=O)cc1` (stereo not given), 0%. In the case of `CC(C)CCNC(=O)NC(=O)CN1C(=O)NC2(CCCCC2)C1=O` it was 2%; in that of `CCCN1CCN(CCCNC(=O)Cn2nc(-c3ccc(Cl)cc3)ccc2=O)CC1`, 0%; in that of `O=C(CN(CCc1ccccc1)C(=O)CN1C(=O)COc2ccccc21)NCc1ccco1`, 10%. In the case of `CS(=O)(=O)N(Cc1nc2sc3c(c2c(=O)[nH]1)CCCC3)C1CCCCC1` it was 0%; in that of `Cc1ccc(C)c(-n2c(Cc3cc(=O)[nH]c(=O)[nH]3)nnc2SCC(=O)NCc2ccco2)c1`, 0%; in that of `Cc1ccc2[nH]c3c(=O)n(CCCN4CCN(C)CC4)cnc3c2c1`, 4%.

For the compound `COc1ccc(OCCCC(=O)Nc2nncs2)cc1`, the inhibition is 0%. Turning to `Cc1ccc(N=C2NC(=O)CS2)c(C)c1`, the inhibition is 0%. In the case of `CC(C)Oc1ccc(-c2nn(-c3ccccc3)cc2/C=c2\sc3ncnn3c2=O)cc1` it was 0%; in that of `COc1ccc(OC)c(C2=NOC(C(=O)Nc3cc(C)nn3-c3ccccc3)C2)c1` (stereo not given), 0%.

Take `Cc1cc(C)n2nc(SCc3cc(=O)n4ccccc4n3)nc2n1`: the inhibition is 0%.

In the case of `O=C(CN(C(=O)CCC(=O)Nc1nccs1)c1ccccc1F)NCC1CCCO1` (stereo not given), the inhibition was 2%. With `CCn1c(SCC(=O)N2c3ccccc3CCc3ccccc32)nc2c1c(=O)n(C)c(=O)n2C`, the inhibition is 1%. With `Cc1cccc2cc(CN(CCN3CCCC3)C(=O)NC3CCCCC3)c(=O)[nH]c12`, the inhibition is 0%. The result for `CCOC(=O)c1sc(NC(=O)CNC(=O)Cn2cnc3sc(C)c(C)c3c2=O)nc1C` reads 0%. Consider `Cc1nc(-c2cccc(N)c2)cs1`, for which the inhibition is 0%. The result for `CC(=O)N1c2c(cc(Br)cc2S(=O)(=O)NCC2COc3ccccc3O2)CC1C` (stereo not given) reads 2%. As to `COc1ccc(-c2cc(C(=O)Nc3ccc(C)cc3)no2)cc1`, the inhibition was 0%. In the case of `N#CCC(=O)N1CCn2c1nc1ccccc12` it was 0%; in that of `CC(C(=O)N1CCCCC1)n1sc2ccccc2c1=O` (stereo not given), 0%. In the case of `CCOC(=O)CC(NS(=O)(=O)c1ccc(NC(C)=O)cc1)c1ccc(OCC)cc1` (stereo not given), the inhibition is 5%.

Regarding `Cc1cc(C)n(C2=NS(=O)(=O)c3ccccc32)n1`, the inhibition was 1%. In the case of `N#CCSc1nc(-c2ccccc2)cs1` it was 0%; in that of `CC1=C(C#N)C(c2ccc3ncccc3c2)C(C#N)=C(C)N1`, 4%. In the case of `COCCSc1nnc(NC(=O)Cc2ccccc2OC)s1`, the inhibition was 4%. In the case of `COc1nc(OC)nc(N2CCC(C(=O)NCc3cccs3)CC2)n1` it was 0%.

On to `Cc1ccc(S(=O)(=O)NCC(=O)N(CC(=O)NCc2ccccc2)CC2CCCO2)cc1` (stereo not given), for which the inhibition is 2%. As for `Cc1ccc(-c2nnc3c4ccccc4c(C)nn23)cc1S(=O)(=O)N1CCN(C)CC1`, the inhibition was 1%.

Take `Cc1ccc2nc(SCC(=O)NCc3ccco3)c(C#N)cc2c1`: the inhibition is 0%. Regarding `Cc1nc2ccccc2c2oc(C(=O)N3CCN(C(=O)c4ccco4)CC3)cc12`, the inhibition is 0%. Turning to `CCCN1CCN(C(=O)c2cn(CC(C)C)c(=O)c3cc(OC)c(OC)cc23)CC1`, the inhibition was 5%. In the case of `Cn1c(=O)cc(SCC(=O)NCc2cccnc2)c2ccccc21` it was 4%; in that of `CCN1C(=O)CC(N2CCC(Nc3ccc(F)cc3)CC2)C1=O` (stereo not given), 0%; in that of `Cn1c(C(=O)NCC2CCCO2)cc2c(=O)n(C)c3ccccc3c21` (stereo not given), 0%. `Cc1oc2c(CN3CCOCC3)c(O)ccc2c(=O)c1-c1ccc(Br)cc1`: the inhibition was 0%. The result for `O=C(NCc1ccco1)C1(S(=O)(=O)c2ccc(Cl)cc2)CC1` reads 0%.

Usually inhibition stands for the change of the read-out against control, counted positive when it falls.
